About 3,700 (7%) of roughly 53,000 sequences were called active. The entries come from a sample that favours actives as a whole. A number with no mark means an inactive call.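 Rule for the calls: active = gene knockdowns whose robust z-score for IL-1 alpha signal is at least 2 or at most -2, so actives lie on both sides; inactive = the rest.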

The nature of the experiment: Components of the Cytosolic LPS Sensing Pathway: Gene Identification via Genome-wide siRNA Screen.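 Note: robust z of the log signal after scaling to non-targeting control siRNA wells of the plate.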 The settings on record: RAW264.7 macrophages, IL-1a HTRF, actives lie on both sides, screened at 100 nM (by protocol), cells primed 5 h with Pam3CSK4 first. Put shortly: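 Supernatant IL-1a by HTRF from RAW264.7 cells primed with Pam3CSK4 (5 hours) and transfected with LipidA (24 hour) after 48h siRNA knockdown at 100 nM; cell viability checked with CellTiter-Glo.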
For orientation: Time-resolved FRET reads energy transfer from a long-lived donor to a nearby acceptor.
Take GCAGGUCACUUUCUAGAGATT against Srsf3: the z-score is -2.25 (active). For CCCUACACGCAGGAGUUUUTT against Gtf3c1 the value was -0.23; for GGACUGAACCGUUUUAAAGTT against Fmo3, -0.317; for GCGGGACUUUAUCUCAUCCTT against Mfsd4b1, -0.815.

As for GGAAGUUUUGGCUUAGGCATT against Tmco5b, the z-score was 1.58. Regarding GGGUCUUUGUACAGAUUGCTT against Olfr275, the z-score is 0.0844. As for GCUGAUAAACAUCAGCUACTT against Zdhhc23, the figure is 4.01 (active); as for GGAGCUAUACUGCUUUUCCTT against Mtmr7, 1.61. For GGGUAUUUUACCACUACUUTT against Psg23, the z-score is 0.32.

As for GGUGCACAGAUGUCUUACCTT against Sec24d, the z-score is -0.945. For GGACCUGAAGGCUGAAAUUTT against Ing4 the value was 3.08 (active); for GGGAAAGAUAAGCUCAAGGTT against Sh2d2a, 1.32. For CCAGUUUAUCACAUAACCUTT against Wasl the value was -0.928; for CGAAUGACCUCGAUAGCUGTT against Gm5082, 0.195; for GGUGUAACUCCUUCAUUGATT against Ripor2, -3.12 (active).

Regarding GGCCACCUUCUUUGAGGUATT against Snai1, the z-score is 1.11. As for GCUAAAAAUAAACAGUCGGTT against Pus10, the figure is -0.642. As for GGGUGAGAUGAAAUGCAUCTT against Efemp2, the figure is 0.264. With GGCUUUUUCCACAUGUGCCTT against Olfr514, the z-score was -2.29 (active).

As for CCUUCUUCUUACUGAUAAUTT against Olfr1276, the z-score is -0.471.

Regarding GGACUUACUUCCCAUUUCGTT against Gdpd3, the z-score is 0.297. For CGGGCAGUACUAUGAUUUGTT against Ppp1cc the value was 2.09 (active); for GGUCUCAGACAAAGAUGAATT against Trmt10c, -0.239; for GCAGAAAUACUGGCGAAUATT against Gm9725, 0.607. For GAGAGAGACAAUCCUGAAGTT against Klra22 the value was -0.0539; for GGAUGGUCGAAACAAUAACTT against Stk32b, 2.16 (active); for GGUGUUCUUUGACAGUGCCTT against Atp5d, 0.107. As for GGGAAAAGUGACUAGGCUUTT against Ngb, the figure is -0.331; as for GCCAAGAUCCCACCAGUUATT against Neurl1b, 0.639; as for AGCUGCUCUGAGUUAGAAATT against Scd2, 0.934. Turning to GUGUUUUACCAUUGGACAUTT against Klra20, the z-score is 1.58. As for CGGAGUUGAGCCAGAAAAATT against Fbxo31, the figure is -0.777; as for GGACUUUUGGCACUCUUAUTT against Snx10, 0.127; as for GGAGUUUCCAUCACGAAGATT against Bmp4, 0.574. For CGAUGCUGUUCUUCAAUGUTT against Krt222 the value was 1.23. As for GGUUCUGAACCAGCUGGAGTT against Chd3, the figure is 2.72 (active); as for “GGCGGAGUUCUCAAGACUUTT against Nudt18”, 3.55 (active); as for GCCAUUGCUAGUAAUUCUUTT against Vkorc1l1, 0.444. For the sequence GGAGCAACAACUUAAAUGUTT against Slc16a4, the z-score was 1.18. As to CCCUACAGUACUAAUCAAATT against Ptgs2, the z-score was 0.6.

In the case of GUACGAAGACUUCUCUAGUTT against Ankrd33b, the z-score was 0.101.

Turning to CCCUAAGCUCUGUUCCCAGTT against Olfr371, the z-score was -0.561. As for CCAGCUUGUUACUAAGUAATT against Mgat3, the figure is -0.227; as for GCAACAACGAGUCAUGGCUTT against Plcd1, -0.502; as for GCAUUAAUUGCUUCUCUUATT against Nup155, -2.35 (active).

GCAGGUGAAGAGUGAUUUUTT against Il10: the z-score is 0.318. As for GGUAUCCCUAACUGGCAGUTT against Tro, the figure is -0.849; as for GCUGAAUACAACGUGAGAUTT against Tdh, -4.05 (active).

As for GCAAUAGAAAAGUCCGUGGTT against Rbsn, the z-score was -1.12.

Consider GGAUGUGGCUGCUUUGAAGTT against Mettl27, for which the z-score is -1.38.

As to CCAAAAGCAUAUCAGUCGGTT against Olfr1122, the z-score was 1.48. For “GGAUUCUUGGAGCUCAUUATT against Stag3” the value was -2.46 (active); for CCCAACAUAUUUUUUAGCATT against Hmgcll1, -0.506; for CCAAGUAAGGACUAUAGAGTT against Gpatch2, -1.02.

CCGGAGUUAUACCGUAAGATT against Plaur: the z-score is -0.671. As for GGUGAUGCCUGUGAAGACATT against Il3ra, the figure is 2.04 (active); as for “GGGAAGAACUUCAAGCUUGTT against Ptk2b”, 0.668; as for GGGAAGUUGUCCUUGAAGATT against Cd36, -0.037. For GCUCUUCAUAACUCUUGCUTT against Olfr1392 the value was -0.288. As for GCAGCUAUUGAGCAUGGUGTT against Atp6v1g3, the figure is -2.16 (active); as for AAUAAAAGUGUCCUCUGUGTT against Olfr242, 0.202; as for GGACACCUACCAAAAGUUATT against Cd9, 0.432.

For the sequence CUAUGACACUUGGUUCCAUTT against Nxpe5, the z-score is 1.69.

Regarding GGAAGAGGAAUAUUACCAGTT against Marveld3, the z-score is -2.16 (active).

GGCUGGUUUACAACAGAACTT against Pla2g15: the z-score was -0.647. For “GGUGCAGAGAAGUGUAACATT against Slc25a21” the value was -1.6; for GGAUAAUGUGAAGUUCAAGTT against Rpl38, 0.493; for GGAAUCUGAAUUUUUGUGUTT against Commd1, -0.576. For the sequence CGACUACCACACGUGGAAUTT against Hvcn1, the z-score was 1.36. For GCAGUGUAUAGGUGUACAATT against Krt2 the value was 3 (active). Consider GGACUGUACUAUGGCUCUCTT against Nt5m, for which the z-score was 0.135. As for GGAAGGUCUUCGAGAUUUUTT against Gpr75, the figure is 4.56 (active); as for CCCAGGGAGAAUUGACUUGTT against Sertad1, 0.0114.

Regarding CCAUCUCUUACUAUCCAUGTT against Cmbl, the z-score was -1.03. Regarding GGCGAUACUUGGAAAAAUCTT against Nln, the z-score was -0.508.

GCACAUCAACAUUGAUACUTT against Atp11c: the z-score was -0.0521. As for GGCUGACCUUCUGUGCUGATT against Olfr876, the z-score is -0.98. As for CCAUCCAGCUUUCAUUAAATT against Nckap1l, the figure is 0.508. For GGUGUCAAGAAGAAUGUCCTT against Megf11 the value was 3.2 (active); for GGACUUGAAACUUCUGGAUTT against Nudt16, 0.453; for GCUUACCUUGUUCUUAAAGTT against D2hgdh, -1.62.

With GGUCUUGGAGGAUCCCAAUTT against Tex13a, the z-score was -1.55. On to GGUAAGCUAGGUUGCCCACTT against Gabarapl1, for which the z-score was 1.91. As for GGUCAAAACAAAAGGAGGGTT against Ncf4, the figure is 0.498; as for GCAACAAUCUAACCUCAGATT against Mela, -2.3 (active); as for GGAAGCUUUUGUCGGUCCATT against Hap1, -0.361. As for GGGUCAUUUCCUAUGCAGGTT against Olfr866, the figure is -1.24; as for GGUCUCAGCAAUCUGUUCCTT against 1700029I15Rik, -2.15 (active); as for GGUGAAACCCUGAAAGUCCTT against Tmem154, -0.169.

In the case of GGUGGUGACCUUGGAUGUUTT against Gstp3, the z-score is -0.00982. As for GGAAAAAGUGCAUUUAUGUTT against Prpf40a, the figure is -1.16; as for GUCACAGUACCCAAAAUGUTT against Olfr979, -2.42 (active). For GGGAUGGACAAGUUGUACUTT against Renbp the value was -0.101; for GGAUUUCCCAUCAAAGACGTT against Serpinf2, 0.155.

On to GGCACAACUGAUUUUGAAATT against Ifngr2, for which the z-score is -0.362. As for GGAGUGUGUAUGGAAAAUATT against Tll1, the figure is 0.0134; as for GGAACAAGAGAGGACAAGUTT against Papss2, 0.555. Turning to GGGAUCAGGCCAUUUCCAUTT against Vav2, the z-score is 2.26 (active). For GGAAAGAGUGUGCAAACUCTT against Ly6d the value was 0.0731. As for GCACGGUAUCUCGAAGUCGTT against Spata18, the figure is -0.785; as for CGCAGAGAAGGACUAUCUUTT against Ush1c, -1.58.

Turning to GCCAAUGAACCGAUCUCUGTT against Ep400, the z-score is -2.13 (active). For GGAGCUCUGUGAAUCUCUUTT against Ska1 the value was -0.796. As for GCUACUGAACGAGAAUGCCTT against Zc3h12a, the figure is 0.394.

As for GGAAGACCUUGUGUUUGCATT against Mmp13, the z-score was -0.692. As for “CCAGUGGAAAUAACUUGUGTT against Fam53a”, the figure is 1.58.

For the sequence GGCAUCUUAUGGCCUAAAATT against Rnf31, the z-score was -1.08.

As for GCCCACAGUCAUUAAACUATT against Nipal4, the z-score is 0.723.

The record behind these values is PubChem BioAssay AID1508600 (Functional Genomics Laboratory (NCATS/FGL), 2020).
